Here are results for 40 sequences from the OligoGym collection.
Note: reference of the scale not given here.

The first assay concerns the target PYROXD1. In words: pooled miR-30 sensor sort-seq; sequence = guide strand. Conditions: shRNA.
For the sequence TTGATTGTTCTTCAACATCGAA, the sensor-assay potency score (higher = more potent) was -0.89.
For TTTAAAGTAAAATACAACCGAT, the sensor-assay potency score (higher = more potent) is -0.96.
With TTTAGCTTTAGTAAGCTGTTTC, the sensor-assay potency score (higher = more potent) was -0.591.
As to TTATCTGCTTTAGATTTGCTTC, the sensor-assay potency score (higher = more potent) was -0.93.
Same read-out and setting: under TAGAGTCTCCTGAACTCGCTGC stands 0.751; under TAGATTTGCTTCTAGCTTCCTT, 0.523.
In turn, TGATTGTTCTTCAACATCGAAT showed a sensor-assay potency score (higher = more potent) of -0.94.
Regarding TTAAAGTAAAATACAACCGATT, the sensor-assay potency score (higher = more potent) is -0.766.

The target of another assay is QSER1. The assay is described as above. Conditions: shRNA.
Consider TTCATTATCAACTTTATCTGAT, for which the sensor-assay potency score (higher = more potent) was 0.462.
Still for that read-out and setting: the figure for TTTCTTGATGCTGATAACCATC is -1.25; for TATTTGATCGTGCTGTTCCTGG it is -0.0695; for TTGAATAACATGACCTTCCATC it is -0.458.
In turn, TATAAGTTGATTCTTGAGCATT returned a sensor-assay potency score (higher = more potent) of -1.01.
Take TACAACTGTATTTTCTCTGGAT: the sensor-assay potency score (higher = more potent) was 0.0285.
With TACTACTAGAAACAAACTCTTG, the sensor-assay potency score (higher = more potent) was -0.942.
The sequence TTGAATTTGATAGATAACTATG came in with a sensor-assay potency score (higher = more potent) of -0.94.
TAACTTGATCTTCAAGACGGGA yielded a sensor-assay potency score (higher = more potent) of -1.26.
The sequence TTTATCAGAAGTAGCATCCAAA gave a sensor-assay potency score (higher = more potent) of -0.195.
As for TTGAACTGTAGGCTTGAGGAGT, the sensor-assay potency score (higher = more potent) was -0.462.
As for TTTAATAACACTACATTCTCGA, the sensor-assay potency score (higher = more potent) was found to be 0.61.

Another assay has as its target QSOX1. Described as above. Conditions: shRNA.
With TTATTTCTCGCAAAGAATCCAT, the sensor-assay potency score (higher = more potent) was -0.0879.
Take TAGCGCAGTCTCGGCAGCCGAA: the sensor-assay potency score (higher = more potent) is -1.38.
Sequence TTGAAGTCTCTGCAGACTGCAC returned a sensor-assay potency score (higher = more potent) of -0.833.
The sequence TAAGCGGTATAGAAGGACCTGG yielded a sensor-assay potency score (higher = more potent) of -0.156.
As for TACATTTTGCCGAGCTGCCTGC, the sensor-assay potency score (higher = more potent) is -0.913.
The sequence TATTTCTCGCAAAGAATCCATC registered a sensor-assay potency score (higher = more potent) of -1.27.
On the same count and under the same terms, the figure for TTCCGGAACAGCAGGTAGCAAG is -1.46; for TACTCTTCGTTATTTCTCGCAA it is -0.156; for TTGAAGAACCTCACAGTCGGGA it is 0.0825.
Turning to TTTGTGCTGGGACAGGTCCAGA, the sensor-assay potency score (higher = more potent) is -1.47.
Still for that read-out and setting: the figure for TTGTGGCTAGACCAGAGCCAGA is -1.92.

Another assay deals with RAB11A. The assay is described as above. Particulars: shRNA.
TATATTTAAATCTCAGACCTGG yielded a sensor-assay potency score (higher = more potent) of 0.396.
Same read-out and setting: the figure for TTGCTTCTGAGAAACAATGCGG is -0.544.
Still for that read-out and setting: under TATAGCTCGATATCGCTCTTGC stands 0.186.
Turning to TTCATCTGTAGGAACTGCCCTG, the sensor-assay potency score (higher = more potent) is 0.239.
TATTGTTTTTCCATCAACCTGG: the sensor-assay potency score (higher = more potent) came out at 0.22.
In the case of TTATAGCTCGATATCGCTCTTG, the sensor-assay potency score (higher = more potent) is -0.642.
Take TACATTTGTAGAGTCTAGGGCC: the sensor-assay potency score (higher = more potent) was 0.146.
In turn, TTTCAATGAATGACAAACCATT had a sensor-assay potency score (higher = more potent) of -1.27.
In turn, ATGAATAGGAACCACATTGTTG displayed a sensor-assay potency score (higher = more potent) of -1.36.
